Measured values: the supplement of paper PMC12636033
± gives the standard deviation of the averaged measurements. Whole data set: some 33,000 sequences, median “E-score (rank enrichment, -0.5 to 0.5)” near -0.0068, cut for the highest 2% near 0.24. The full list was thinned out, with the highest values kept by preference.

Test system: muMax20 (Max(13-93) K31hArg/K57hArg, M65Nle)
Experiment: PBM 8-mer E-score (E-score (rank enrichment, -0.5 to 0.5)); higher = stronger preferential binding
Experimental: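 Protein binding microarray (universal PBM chip covering all 10-mers in fixed probe flanks) with chemically synthesized human Max(13-93) bHLH-LZ analogs (not full-length Max) bearing noncanonical residues (hArg, Tha, Aib, Nle at 65) and aromatic Cys staples. Read-out per 8-mer (and its reverse complement): E-score (rank-based enrichment, -0.5 to 0.5) and Z-score of median probe intensity.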

Point of comparison: CTGTGTGA, “PBM 8-mer E-score” value 0.134 ± 0.012. Against it:
- CAGTTGTC — lower, -0.0724 ± 0.03
- AATCTGCC — lower, -0.0641 ± 0.019
- AACCTAAC — within error, 0.00712 ± 0.17
- AAGATAGT — within error, 0.0344 ± 0.11
- ATGGTCGG — within error, 0.12 ± 0.014
- AATCGGAT — lower, -0.181 ± 0.015
- GCCGGTCA — lower, -0.116 ± 0.078
- AATTACGC — lower, 0.0652 ± 0.043
- GTTATAGA — within error, 0.21 ± 0.089
- AATATATC — within error, 0.0912 ± 0.07
- AGTATAAG — higher, 0.237 ± 0.042
- AGTATAAC — lower, 0.097 ± 0.009
- GTTATATA — higher, 0.25 ± 0.023
- ATTAGATA — higher, 0.262 ± 0.057
- AGTATAAA — higher, 0.213 ± 0.011
- GTTAGATA — within error, 0.164 ± 0.13
- ATTATATC — higher, 0.247 ± 0.031
- GTTATACA — within error, 0.195 ± 0.095
- CTTATATC — within error, 0.137 ± 0.08
- ATTAGATG — higher, 0.226 ± 0.051
- CATGGCAC — lower, 0.0103 ± 0.037
- CAGCGCAC — lower, -0.171 ± 0.087
- TATGAGGA — lower, -0.0378 ± 0.11
- AACAGACG — lower, -0.142 ± 0.096
- GGTGGATA — lower, -0.0515 ± 0.1
- ACGGTTCA — lower, -0.138 ± 0.047
- CTAGGTGA — within error, 0.108 ± 0.032
- TAGGATGA — lower, -0.00288 ± 0.12
- AGTATCTA — higher, 0.344 ± 0.011
- ATTATACG — lower, 0.0459 ± 0.063
- ATTATATG — higher, 0.251 ± 0.03
- AGTATATG — within error, 0.145 ± 0.017
- ATTATATA — higher, 0.242 ± 0.03
- ATTATACA — within error, 0.174 ± 0.083
- CTTATATA — higher, 0.226 ± 0.043
- AGTATATA — higher, 0.277 ± 0.12
- GGTATCTA — lower, -0.022 ± 0.064
- AGTATATC — lower, -0.038 ± 0.059
- ACTATATG — within error, 0.191 ± 0.089
- CGTATCTA — lower, -0.0745 ± 0.11
- GCCGTACA — within error, 0.042 ± 0.14
- GGCGTACA — lower, -0.082 ± 0.02
- CAAACGTC — lower, 0.0182 ± 0.068
- CAGTAGAC — lower, -0.021 ± 0.044
- AGGATGCG — lower, -0.118 ± 0.034
- ACTATATC — higher, 0.273 ± 0.02
- ACTATATA — higher, 0.235 ± 0.028
- CCTATATC — lower, -0.0516 ± 0.071
- CCTTGTAC — within error, 0.176 ± 0.15
- ACGAAGCG — lower, -0.0243 ± 0.071
- ATACTAGG — within error, 0.138 ± 0.032
- CCATATCA — lower, 0.0749 ± 0.018
- CCATATTA — within error, 0.124 ± 0.062
- CAATATTC — lower, 0.0728 ± 0.011
- ACATATCG — lower, 0.046 ± 0.074
- TAATATTA — higher, 0.337 ± 0.011
- AAATATTC — higher, 0.249 ± 0.0014
- GAATATTA — within error, 0.137 ± 0.083
- TAATATGA — higher, 0.221 ± 0.017
- GAATATTC — within error, 0.195 ± 0.08
- ACATATTA — higher, 0.241 ± 0.011
- ACATATTG — within error, 0.11 ± 0.12
- ACATATCA — higher, 0.262 ± 0.041
- CGGCGTCC — lower, -0.114 ± 0.047
- ATGCAATG — lower, -0.00261 ± 0.02
- CAACTTGG — lower, -0.0581 ± 0.1
- AGAGAACC — lower, -0.143 ± 0.11
- CAGATCTC — lower, -0.176 ± 0.038
- ATCTGACG — lower, -0.0395 ± 0.07
- ATAGCGCG — within error, 0.0731 ± 0.084
- CATTGCGG — lower, -0.148 ± 0.13
- ACTTCAAC — within error, 0.11 ± 0.041
- CCATAGCA — within error, 0.0753 ± 0.09
- ACATAGCA — higher, 0.272 ± 0.032
- AAATATTA — higher, 0.27 ± 0.028
- CAATATTA — higher, 0.221 ± 0.056
- TCATAGCA — lower, 0.108 ± 0.0018
- AAATATTG — within error, 0.138 ± 0.0027
- ATAAAGAG — within error, 0.181 ± 0.089
- AGACAACA — lower, 0.0868 ± 0.027
- TCTATCAA — within error, 0.184 ± 0.099
- ATCTCCAT — lower, 0.0165 ± 0.085
- ATAGGACC — lower, -0.0994 ± 0.04
- GGTAAGGA — lower, -0.00502 ± 0.057
- AATGCTGA — within error, 0.088 ± 0.064
- AACGCGTG — within error, 0.144 ± 0.01
- CACGCGTA — higher, 0.248 ± 0.051
- GATGCTGA — lower, -0.131 ± 0.16
- CACGCGTC — higher, 0.208 ± 0.048
- CATGCTGA — higher, 0.2602 ± 0.0021
- ACCGCGTG — higher, 0.294 ± 0.022
- ACCGCGTA — within error, 0.0588 ± 0.11
- GACGCGTA — within error, 0.0707 ± 0.061
- AACGCGTA — within error, 0.0549 ± 0.11
- CACGCGTG — higher, 0.314 ± 0.11
- ACCGCGTC — lower, -0.131 ± 0.011
- ATAAACGA — higher, 0.229 ± 0.033
- TAATCTGA — lower, -0.0143 ± 0.051
- AGGCCGTC — lower, -0.184 ± 0.049
- TCCCCGCA — lower, -0.0761 ± 0.035
- ATCACCTC — lower, 0.0702 ± 0.029
- TCATCTCA — within error, -0.000685 ± 0.13
- ATTGACCG — lower, 0.0179 ± 0.099
- ATCGCGCG — within error, 0.0373 ± 0.16
- GATGCGTA — lower, 0.0917 ± 0.02
- CATGCGTA — within error, 0.259 ± 0.15
- AATGCGTA — lower, 0.0783 ± 0.035
- GCGTGGTA — within error, 0.148 ± 0.095
